According to PubChem BioAssay (NCATS):
Results filed as inconclusive are left out. The source made the active and inactive calls. The call rests on the fitted dose curve; in most records, active means well fitted inhibition curve with a large enough effect; inconclusive means small, poorly fitted or top-dose-only effect; inactive means flat fitted curve, though single readings scatter.

How the values were obtained:
Assay in all cases: qHTS profiling for inhibitors of Plasmodium falciparum proliferation (AID 504749); further: nearly all actives have a fitted effect of over 60% in size
Settings in all cases: P. falciparum in erythrocytes, SYBR Green DNA, 72 h
[1] = test system: CP286
In short: (§1)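 Readout was DNA-dye fluorescence from lysed cultures, ex 485/em 535 nm. Parasitized red cells had grown 72 h with compound; data scaled between 0.29 uM artemisinin and DMSO wells and corrected using vehicle-only plates.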

[2] = test system: CP291
In short: as §1

[3] = test system: CP297
In short: as §1

[4] = test system: CP305
In short: as §1

[5] = test system: CP315
In short: as §1

[6] = test system: CP325
In short: as §1

[7] = test system: CP329
In short: as §1

[8] = test system: CP335
In short: as §1

[9] = test system: DFO2036
In short: as §1

[10] = test system: DIV14
In short: as §1

Measured: Potency
Potency means the concentration at half of the fitted maximal effect.

CC(=O)O[C@H]1C(=O)[C@@]2(C)[C@H]([C@H](OC(=O)c3ccccc3)[C@]3(O)C[C@H](OC(=O)[C@H](O)[C@@H](NC(=O)c4ccccc4)c4ccccc4)C(C)=C1C3(C)C)[C@]1(OC(C)=O)CO[C@@H]1C[C@@H]2O
active: [1] 178 nM | [2] 478 nM | [3] 757 nM | [4] 601 nM | [5] 478 nM | [6] 536 nM | [7] 601 nM | [8] 269 nM | [9] 282 nM | [10] 953 nM

CC[C@]1(O)CC2CN(CCc3c([nH]c4ccccc34)[C@@](C(=O)OC)(c3cc4c(cc3OC)N(C)[C@H]3[C@@](O)(C(=O)OC)[C@H](OC(C)=O)[C@]5(CC)C=CCN6CC[C@]43[C@@H]65)C2)C1 (stereo not given in full)
active: [1] 158 nM | [2] 1900 nM | [3] 3010 nM | [4] 3380 nM | [5] 1690 nM | [6] 3380 nM | [7] 2390 nM | [8] 675 nM | [9] 3550 nM | [10] 6750 nM
